Measurements from the supplement of paper PMC10849652.
About 8,800 targets were measured; listed, in parts, are those with a hit and a random draw of the rest. About 0.5% of all pairs of compound and target were hits.

How the values were obtained:
Test in all cases: log2 fold change, soluble protein after heating vs DMSO (PISA); higher = thermal stabilisation; K562 lysate, 10 uM; active = over 0.2 and 3.5 SD of the protein, either way, in both replicates (recomputed)
[1] = compound: Cc1cn(-c2cc(NC(=O)c3ccc(C)c(Nc4nccc(-c5cccnc5)n4)c3)cc(C(F)(F)F)c2)cn1 [nilotinib]
Summary of the method: (§1)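 To prepare the extract, K562 pellets were dounce-homogenised in PBS pH 7.4 with 1 mM MgCl2, giving crude material at 1 mg/mL protein. This was treated with 10 μM compound for 30 min, then heated in aliquots for 3 min over 48°C-58°C before pooling and addition of NP-40 to 0.5% at 4°C. Centrifugation at 21,000xg for 90 min left soluble protein in the supernatant, which TMTpro 16plex LC-MS/MS quantified with equalised channel sums. Results are log-two fold changes in thermal stability compared with solvent controls, from duplicates.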

[2] = compound: Cc1nc(Nc2n[nH]c3c2CN(C(=O)N[C@H](CN(C)C)c2ccccc2)C3(C)C)c2sccc2n1
Summary of the method: as §1

[3] = compound: Cc1nc(Nc2ncc(C(=O)Nc3c(C)cccc3Cl)s2)cc(N2CCN(CCO)CC2)n1 [dasatinib]
Summary of the method: as §1

[4] = compound: Cc1ncc(-c2ccnc(Nc3ccc(S(C)(=O)=O)cc3)n2)n1C(C)C
Summary of the method: as §1

[5] = compound: Cn1cc(-c2ccc3c(c2)CCN3C(=O)Cc2cccc(C(F)(F)F)c2)c2c(N)ncnc21
Summary of the method: as §1

[6] = compound: Cn1cc(CNCC2CCN(c3ncc(C(=O)NO)cn3)CC2)c2ccccc21 [quisinostat]
Summary of the method: as §1

[7] = compound: Cn1cncc1[C@@](N)(c1ccc(Cl)cc1)c1ccc2c(c1)c(-c1cccc(Cl)c1)cc(=O)n2C [tipifarnib]
Summary of the method: as §1

[8] = compound: NC(=O)Nc1cc(-c2cccc(F)c2)sc1C(=O)N[C@H]1CCCNC1
Summary of the method: as §1

[9] = compound: NC(=O)c1cnc(N[C@@H]2CCCC[C@@H]2N)nc1Nc1cccc(-n2nccn2)c1
Summary of the method: as §1

[10] = compound: NC1(c2ccc(-c3nc4ccn5c(=O)[nH]nc5c4cc3-c3ccccc3)cc2)CCC1
Summary of the method: as §1

[11] = compound: NCC(=O)Nc1ccc(-n2nc(C(F)(F)F)cc2-c2ccc3c(ccc4ccccc43)c2)cc1
Summary of the method: as §1

[12] = compound: O=C(CCCCCCC(=O)Nc1ccccc1)NO [vorinostat]
Summary of the method: as §1

[13] = compound: O=C(O)c1ccc2c(c1)nc(Nc1cccc(Cl)c1)c1ccncc12 [silmitasertib]
Summary of the method: as §1

[14] = compound: O=C1NC(=O)C(c2cnc3ccccn23)=C1c1cn2c3c(cc(F)cc13)CN(C(=O)N1CCCCC1)CC2
Summary of the method: as §1

[15] = compound: c1cn2cc(-c3ccc4cn[nH]c4c3)nc(Nc3ccc(N4CCOCC4)cc3)c2n1 [entospletinib]
Summary of the method: as §1

Measured: log2 fold change

CASP6 (UniProt P55212)
Chain of UniProt P55212 (P55212 whole entry, looked up): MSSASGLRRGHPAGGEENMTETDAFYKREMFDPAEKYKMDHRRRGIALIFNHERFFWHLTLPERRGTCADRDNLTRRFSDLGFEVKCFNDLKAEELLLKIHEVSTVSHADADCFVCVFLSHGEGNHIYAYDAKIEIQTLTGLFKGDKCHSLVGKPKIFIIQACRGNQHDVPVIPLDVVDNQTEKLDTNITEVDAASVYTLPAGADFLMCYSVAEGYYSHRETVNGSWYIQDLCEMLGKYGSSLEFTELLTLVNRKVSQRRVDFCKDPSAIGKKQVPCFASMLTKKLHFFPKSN
inactive: [1] 0.018 | [2] 0.017 | [3] 0.005 | [4] -0.026 | [5] -0.001 | [6] 0.013 | [7] -0.027 | [8] -0.034 | [9] 0.003 | [10] 0.023 | [11] -0.014 | [12] -0.049 | [13] 0.045 | [14] -0.018 | [15] -0.01

C1orf112 (UniProt Q9NSG2)
Chain of UniProt Q9NSG2 (Q9NSG2 whole entry, looked up): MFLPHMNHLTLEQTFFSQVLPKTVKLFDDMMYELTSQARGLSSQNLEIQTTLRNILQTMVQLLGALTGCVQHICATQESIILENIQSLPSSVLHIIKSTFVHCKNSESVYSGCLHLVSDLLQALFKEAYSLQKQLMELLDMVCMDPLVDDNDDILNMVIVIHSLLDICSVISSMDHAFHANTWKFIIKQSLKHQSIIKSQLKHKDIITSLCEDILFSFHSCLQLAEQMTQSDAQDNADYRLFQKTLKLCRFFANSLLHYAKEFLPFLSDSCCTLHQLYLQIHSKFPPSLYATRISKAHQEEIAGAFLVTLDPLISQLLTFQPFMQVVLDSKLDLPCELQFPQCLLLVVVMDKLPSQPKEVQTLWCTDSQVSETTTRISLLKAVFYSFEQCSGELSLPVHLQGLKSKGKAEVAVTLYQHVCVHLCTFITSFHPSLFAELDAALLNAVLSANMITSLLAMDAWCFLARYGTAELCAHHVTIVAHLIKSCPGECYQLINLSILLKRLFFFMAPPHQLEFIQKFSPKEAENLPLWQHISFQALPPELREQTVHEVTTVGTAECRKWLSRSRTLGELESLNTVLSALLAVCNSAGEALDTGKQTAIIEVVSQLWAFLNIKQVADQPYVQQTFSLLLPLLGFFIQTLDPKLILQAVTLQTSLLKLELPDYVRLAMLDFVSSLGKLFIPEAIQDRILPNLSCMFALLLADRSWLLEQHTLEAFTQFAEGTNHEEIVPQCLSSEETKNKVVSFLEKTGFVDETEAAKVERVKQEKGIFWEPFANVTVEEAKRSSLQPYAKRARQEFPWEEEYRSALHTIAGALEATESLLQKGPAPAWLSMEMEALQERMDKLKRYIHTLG
inactive: [1] 0.089 | [2] -0.015 | [3] -0.102 | [4] 0.017 | [5] 0.05 | [6] -0.1 | [7] -0.046 | [8] 0.036 | [9] -0.03 | [10] -0.007 | [11] -0.075 | [12] -0.095 | [13] -0.084 | [14] 0.003 | [15] -0.037

CDK5 (UniProt Q00535)
active: [4] 0.541 | [13] 0.855
inactive: [1] -0.013 | [2] 0.23 | [3] 0.022 | [5] 0.019 | [6] -0.132 | [7] 0.003 | [8] 0.044 | [9] 0.05 | [10] -0.112 | [11] -0.036 | [12] -0.232 | [14] 0.179 | [15] 0.036

CASC4 (UniProt Q6P4E1)
inactive: [1] -0.072 | [2] -0.006 | [3] 0.037 | [4] 0.053 | [5] 0.029 | [6] 0.021 | [7] -0.033 | [8] -0.024 | [9] 0.035 | [10] -0.011 | [11] -0.034 | [12] 0.02 | [13] 0.019 | [14] 0.025 | [15] -0.029

ATP13A1 (UniProt Q9HD20)
inactive: [1] 0.009 | [2] 0.004 | [3] 0.102 | [4] 0.003 | [5] 0.005 | [6] 0.001 | [7] -0.109 | [8] -0.044 | [9] 0.07 | [10] 0.065 | [11] -0.009 | [12] -0.094 | [13] 0.03 | [14] -0.02 | [15] -0.03

CCDC25 (UniProt Q86WR0)
inactive: [1] 0.016 | [2] -0.023 | [3] -0.043 | [4] -0.021 | [5] -0.013 | [6] -0.039 | [7] 0.002 | [8] 0 | [9] 0.024 | [10] -0.031 | [11] 0.025 | [12] 0.025 | [13] -0.032 | [14] -0.011 | [15] 0.009

ATP2B4 (UniProt P23634)
inactive: [1] -0.05 | [2] 0.098 | [3] -0.031 | [4] 0.003 | [5] 0.021 | [6] 0.164 | [7] -0.028 | [8] -0.019 | [9] 0.019 | [10] 0.008 | [11] -0.026 | [12] -0.042 | [13] -0.003 | [14] -0.079 | [15] -0.042

CAMKK1 isoform 2 (UniProt Q8N5S9)
inactive: [1] -0.013 | [2] 0.144 | [3] 0.05 | [4] 0.064 | [5] 0.189 | [6] -0.072 | [7] -0.064 | [8] 0.047 | [9] -0.002 | [10] 0.007 | [11] 0.006 | [12] -0.255 | [13] 0.072 | [14] -0.007 | [15] -0.078

CCNY (UniProt Q8ND76)
Chain of UniProt Q8ND76 (Q8ND76 whole entry, looked up): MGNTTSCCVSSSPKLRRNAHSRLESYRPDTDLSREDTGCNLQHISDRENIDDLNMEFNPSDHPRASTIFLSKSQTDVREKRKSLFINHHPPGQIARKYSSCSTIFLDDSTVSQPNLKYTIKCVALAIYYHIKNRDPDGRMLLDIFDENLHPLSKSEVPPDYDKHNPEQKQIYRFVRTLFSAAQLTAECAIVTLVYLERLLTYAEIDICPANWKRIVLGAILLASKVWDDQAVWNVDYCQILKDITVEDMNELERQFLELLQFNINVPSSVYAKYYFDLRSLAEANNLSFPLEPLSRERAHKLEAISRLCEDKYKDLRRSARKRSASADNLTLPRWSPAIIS
inactive: [1] 0.017 | [2] 0.016 | [3] -0.021 | [4] 0.05 | [5] 0.065 | [6] -0.216 | [7] 0.057 | [8] 0.077 | [9] -0.022 | [10] 0.025 | [11] 0.076 | [13] -0.018 | [14] -0.002 | [15] -0.074
active: [12] -0.822

C1orf131 isoform 5 (UniProt Q8NDD1)
inactive: [1] -0.106 | [2] -0.059 | [3] 0.048 | [4] -0.135 | [5] 0.034 | [6] -0.103 | [7] 0.073 | [8] -0.025 | [9] -0.035 | [10] 0.002 | [11] 0.059 | [13] -0.025 | [14] 0.039 | [15] -0.013
active: [12] -0.445

BRAT1 (UniProt Q6PJG6)
active: [12] -0.32
inactive: [1] 0.031 | [2] -0.016 | [3] -0.046 | [4] 0.01 | [5] 0.046 | [6] -0.07 | [7] 0 | [8] 0.008 | [9] 0.047 | [10] -0.017 | [11] 0.015 | [13] -0.002 | [14] -0.013 | [15] 0.004

CHD4 isoform 2 (UniProt Q14839)
inactive: [1] 0.006 | [2] 0.008 | [3] -0.011 | [4] -0.006 | [5] 0.015 | [6] -0.038 | [7] -0.008 | [8] 0.031 | [9] 0.01 | [10] 0.001 | [11] 0.023 | [13] -0.006 | [14] 0.015 | [15] -0.01
active: [12] -0.284

BSDC1 (UniProt Q9NW68)
inactive: [1] 0.016 | [2] -0.009 | [3] 0.018 | [4] 0.027 | [5] -0.018 | [6] -0.024 | [7] -0.093 | [8] 0.003 | [9] -0.023 | [10] 0.016 | [11] -0.073 | [12] 0.13 | [13] -0.018 | [14] 0.024 | [15] -0.002

CDKN1C (UniProt P49918)
Chain of UniProt P49918 (P49918 whole entry, looked up): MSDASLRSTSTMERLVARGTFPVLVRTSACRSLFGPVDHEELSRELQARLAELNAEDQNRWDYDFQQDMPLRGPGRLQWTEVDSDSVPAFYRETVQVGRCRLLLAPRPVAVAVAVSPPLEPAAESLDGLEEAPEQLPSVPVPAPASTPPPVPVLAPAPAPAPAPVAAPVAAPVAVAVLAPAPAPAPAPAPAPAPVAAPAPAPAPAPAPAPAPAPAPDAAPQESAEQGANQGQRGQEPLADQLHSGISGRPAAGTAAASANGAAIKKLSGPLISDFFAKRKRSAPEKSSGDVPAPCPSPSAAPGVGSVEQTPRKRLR
inactive: [1] -0.054 | [2] -0.035 | [3] 0.083 | [4] 0.094 | [5] 0.055 | [6] 0.091 | [7] 0.037 | [8] -0.091 | [9] -0.101 | [10] 0.04 | [11] 0.124 | [12] 0.058 | [13] -0.029 | [14] 0.134 | [15] 0.048

CDC16 (UniProt Q13042)
inactive: [1] -0.013 | [2] 0.023 | [3] -0.012 | [4] -0.027 | [5] 0.019 | [6] 0.01 | [7] 0.017 | [8] 0.024 | [9] -0.019 | [10] -0.014 | [11] -0.068 | [13] 0.023 | [14] -0.006 | [15] -0.015
active: [12] -0.265

CEBPZOS (UniProt A8MTT3)
Chain of UniProt A8MTT3 (A8MTT3 whole entry, looked up): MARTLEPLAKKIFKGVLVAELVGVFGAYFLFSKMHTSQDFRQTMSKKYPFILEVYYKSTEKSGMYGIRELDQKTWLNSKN
inactive: [1] 0.069 | [2] -0.01 | [3] 0.053 | [4] 0.024 | [5] 0.044 | [6] 0.02 | [7] -0.017 | [8] -0.039 | [9] -0.004 | [10] -0.008 | [11] -0.113 | [12] 0.082 | [13] -0.004 | [14] -0.025 | [15] -0.037

CCDC47 (UniProt Q96A33)
active: [12] 0.207
inactive: [1] -0.012 | [2] -0.009 | [3] -0.016 | [4] 0.025 | [5] -0.009 | [6] 0.006 | [7] -0.025 | [8] 0.014 | [9] 0.019 | [10] -0.023 | [11] 0.002 | [13] 0.026 | [14] 0.011 | [15] -0.007

CDK9 isoform 2 (UniProt P50750)
Chain of UniProt P50750 (P50750 whole entry, looked up): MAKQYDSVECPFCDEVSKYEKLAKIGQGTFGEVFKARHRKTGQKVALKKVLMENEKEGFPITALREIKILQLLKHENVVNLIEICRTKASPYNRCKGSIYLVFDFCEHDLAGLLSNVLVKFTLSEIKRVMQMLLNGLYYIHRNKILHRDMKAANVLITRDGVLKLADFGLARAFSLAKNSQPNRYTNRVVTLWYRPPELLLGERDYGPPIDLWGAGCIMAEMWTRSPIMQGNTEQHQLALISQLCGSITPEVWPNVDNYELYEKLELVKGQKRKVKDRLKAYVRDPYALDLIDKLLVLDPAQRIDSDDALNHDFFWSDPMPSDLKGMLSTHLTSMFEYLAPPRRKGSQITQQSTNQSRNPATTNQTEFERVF
active: [4] 0.403
inactive: [1] -0.035 | [2] 0.255 | [3] 0.003 | [5] -0.007 | [6] -0.028 | [7] -0.016 | [8] 0.009 | [9] 0.078 | [10] -0.04 | [11] 0.081 | [12] -0.198 | [13] 0.164 | [14] 0.402 | [15] 0.038

C18orf32 (UniProt Q8TCD1)
Chain of UniProt Q8TCD1 (Q8TCD1 whole entry, looked up): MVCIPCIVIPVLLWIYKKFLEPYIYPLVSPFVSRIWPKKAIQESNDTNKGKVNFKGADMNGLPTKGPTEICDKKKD
inactive: [1] 0.058 | [2] -0.078 | [3] -0.026 | [4] 0.072 | [5] 0.167 | [6] 0.027 | [7] 0.093 | [8] -0.11 | [9] -0.084 | [10] 0.062 | [11] 0.004 | [13] -0.021 | [14] 0.017 | [15] -0.071
active: [12] -0.486

ATR (UniProt Q13535)
Chain of UniProt Q13535 (Q13535 whole entry, looked up): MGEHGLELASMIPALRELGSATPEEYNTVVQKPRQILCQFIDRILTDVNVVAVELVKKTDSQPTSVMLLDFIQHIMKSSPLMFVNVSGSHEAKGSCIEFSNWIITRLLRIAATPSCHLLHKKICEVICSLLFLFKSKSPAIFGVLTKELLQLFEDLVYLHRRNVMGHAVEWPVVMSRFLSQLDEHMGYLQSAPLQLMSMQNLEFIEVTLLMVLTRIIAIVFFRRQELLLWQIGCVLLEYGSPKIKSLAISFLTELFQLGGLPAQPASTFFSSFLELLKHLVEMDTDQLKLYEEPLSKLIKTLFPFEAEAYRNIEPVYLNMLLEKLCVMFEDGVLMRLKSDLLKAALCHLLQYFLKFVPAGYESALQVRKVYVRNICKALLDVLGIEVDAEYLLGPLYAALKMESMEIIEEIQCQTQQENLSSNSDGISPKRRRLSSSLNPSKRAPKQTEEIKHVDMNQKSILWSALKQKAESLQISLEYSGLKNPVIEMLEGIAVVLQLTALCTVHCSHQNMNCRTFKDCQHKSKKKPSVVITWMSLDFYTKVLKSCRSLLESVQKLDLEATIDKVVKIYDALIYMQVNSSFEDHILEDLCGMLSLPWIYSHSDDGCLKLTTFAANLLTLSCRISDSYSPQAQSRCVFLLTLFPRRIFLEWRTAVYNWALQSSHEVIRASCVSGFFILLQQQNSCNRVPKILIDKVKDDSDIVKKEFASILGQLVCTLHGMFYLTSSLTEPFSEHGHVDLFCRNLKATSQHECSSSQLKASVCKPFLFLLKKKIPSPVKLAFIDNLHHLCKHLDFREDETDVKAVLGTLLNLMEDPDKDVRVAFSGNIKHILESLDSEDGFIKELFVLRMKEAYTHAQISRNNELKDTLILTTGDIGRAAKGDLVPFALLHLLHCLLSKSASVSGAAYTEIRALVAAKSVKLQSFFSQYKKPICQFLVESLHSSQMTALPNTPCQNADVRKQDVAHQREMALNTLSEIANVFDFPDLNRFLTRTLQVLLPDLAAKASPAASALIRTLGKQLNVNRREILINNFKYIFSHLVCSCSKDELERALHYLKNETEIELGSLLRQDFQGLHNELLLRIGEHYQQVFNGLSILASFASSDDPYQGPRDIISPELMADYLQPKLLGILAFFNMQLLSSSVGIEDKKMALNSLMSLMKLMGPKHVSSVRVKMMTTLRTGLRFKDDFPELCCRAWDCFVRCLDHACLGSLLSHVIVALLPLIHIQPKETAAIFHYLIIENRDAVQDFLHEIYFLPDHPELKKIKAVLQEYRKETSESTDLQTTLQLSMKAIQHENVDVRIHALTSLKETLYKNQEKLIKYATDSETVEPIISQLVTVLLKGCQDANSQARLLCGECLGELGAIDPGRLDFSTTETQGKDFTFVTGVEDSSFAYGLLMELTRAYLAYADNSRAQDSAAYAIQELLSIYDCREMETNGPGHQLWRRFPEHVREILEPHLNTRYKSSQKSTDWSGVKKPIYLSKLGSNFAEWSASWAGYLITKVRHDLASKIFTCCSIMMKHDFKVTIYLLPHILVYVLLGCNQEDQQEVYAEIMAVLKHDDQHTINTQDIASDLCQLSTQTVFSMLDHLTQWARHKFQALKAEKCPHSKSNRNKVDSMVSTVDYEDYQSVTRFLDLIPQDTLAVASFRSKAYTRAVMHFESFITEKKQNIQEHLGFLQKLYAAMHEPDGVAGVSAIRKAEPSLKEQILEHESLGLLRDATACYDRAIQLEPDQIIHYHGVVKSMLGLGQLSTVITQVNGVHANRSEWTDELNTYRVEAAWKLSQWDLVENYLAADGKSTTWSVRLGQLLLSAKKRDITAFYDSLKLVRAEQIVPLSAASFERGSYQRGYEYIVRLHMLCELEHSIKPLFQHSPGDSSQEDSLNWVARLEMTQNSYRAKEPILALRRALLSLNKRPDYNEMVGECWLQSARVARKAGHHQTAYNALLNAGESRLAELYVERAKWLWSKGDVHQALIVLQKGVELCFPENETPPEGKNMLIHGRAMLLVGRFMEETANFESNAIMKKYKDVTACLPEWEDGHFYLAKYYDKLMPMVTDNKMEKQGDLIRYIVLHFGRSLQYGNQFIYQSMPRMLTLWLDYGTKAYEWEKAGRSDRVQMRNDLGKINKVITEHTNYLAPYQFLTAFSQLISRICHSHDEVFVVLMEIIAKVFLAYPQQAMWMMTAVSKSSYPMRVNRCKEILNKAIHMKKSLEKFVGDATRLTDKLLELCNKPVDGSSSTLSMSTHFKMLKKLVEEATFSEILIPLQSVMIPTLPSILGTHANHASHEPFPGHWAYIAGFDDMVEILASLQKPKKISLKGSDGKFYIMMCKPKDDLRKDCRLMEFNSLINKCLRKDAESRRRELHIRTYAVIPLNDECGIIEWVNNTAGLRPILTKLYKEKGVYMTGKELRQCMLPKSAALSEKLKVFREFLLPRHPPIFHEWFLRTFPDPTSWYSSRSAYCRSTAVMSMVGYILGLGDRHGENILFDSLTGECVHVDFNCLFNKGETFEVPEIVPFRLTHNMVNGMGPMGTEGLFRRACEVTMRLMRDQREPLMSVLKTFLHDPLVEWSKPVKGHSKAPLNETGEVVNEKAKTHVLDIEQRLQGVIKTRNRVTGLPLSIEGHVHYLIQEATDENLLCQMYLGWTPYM
inactive: [1] -0.075 | [2] 0.002 | [3] 0.001 | [4] 0.013 | [5] 0.001 | [6] -0.219 | [7] -0.032 | [8] 0.047 | [9] 0.014 | [10] -0.085 | [11] 0.044 | [12] -0.131 | [14] -0.01 | [15] 0.046
active: [13] 0.509

CDS2 (UniProt O95674)
inactive: [1] -0.035 | [2] -0.093 | [3] 0.073 | [4] 0.062 | [5] -0.005 | [6] -0.045 | [7] 0.093 | [8] -0.01 | [9] 0 | [10] -0.152 | [11] 0.007 | [12] 0.093 | [13] 0.024 | [14] -0.065 | [15] -0.028
